Assay: A High Throughput Confirmatory Assay used to Identify Novel Compounds that Inhibit Mycobacterium Tuberculosis in the absence of Glycerol using Purified and Synthesized Compounds (6).
Format: functional
For `COc1c(N2CCNC(C)C2)c(F)cc2c(=O)c(C(=O)O)cn(C3CC3)c12` (centres undefined), the IC90 was > 170 nM (active). For `CC(C)/N=c1\cc2n(-c3ccc(Cl)cc3)c3ccccc3nc-2cc1Nc1ccc(Cl)cc1`, the IC90 was > 230 nM (active). For `CO[C@H]1/C=C/O[C@@]2(C)Oc3c(C)c(O)c4c(O)c(c(C=NN5CCN(C)CC5)c(O)c4c3C2=O)NC(=O)/C(C)=C\C=C\[C@H](C)[C@H](O)[C@@H](C)[C@@H](O)[C@@H](C)[C@H](OC(C)=O)[C@@H]1C`, the IC90 was > 20 nM (active). In the case of `CC[N+](C)(CC)CCCCOc1ccc2c(c1)C(=O)c1cc(OCCCC[N+](C)(CC)CC)ccc1-2`, the IC90 is reported as > 2700 nM (active).
